Source: PubChem BioAssay (Tox21)
“And” between values parts separate entries of the source, which are not always exact repeats. Identical values can stand only once. Records with an inconclusive call do not appear. A call without a number means that no potency is given here. Some structures have more than one record in an assay (separate samples or runs), and their calls can disagree. The source made the active and inactive calls. Calls come from the whole dose curve.
Potency is the fitted concentration of half-maximal effect.

Assay: qHTS assay to identify small molecule antagonists of the estrogen receptor alpha (ER-alpha) signaling pathway using the BG1 cell line (AID 743080);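 note: BG1 cells stimulated with 17beta-estradiol alongside compound; nearly all actives have a fitted effect of over 25% in size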
Conditions: BG1Luc4E2 ERE-luciferase antagonist mode, luminescence; series mostly up to 70.3 µM
Excerpt: National Center for Advancing Translational Sciences [NCATS]
NIH Chemical Genomics Center [NCGC]
U.S. Environmental Protection Agency [EPA]
National Institutes of Environmental Health Sciences [NIEHS]
National Toxicology Program [NTP]
U.S. Food and Drug Administration [FDA]
Estrogen receptor (ER), a nuclear hormone receptor, plays an important role in development, metabolic homeostasis and reproduction. Endocrine disrupting chemicals (EDCs) and their interactions with steroid hormone receptors like ER causes disruption of normal endocrine function. Therefore, it is important to understand the effect of environmental chemicals on the ER signaling pathway. To identify ER antagonists, BG1-Luc-4E2 cell line (provided by Dr. Michael Denison from University of California) has been used to screen the Tox21 10K compound library. BG1Luc4E2 cell line endogenously expresses full-length ER-alpha and is stably transfected with a plasmid containing four estrogen responsive elements (ERE) upstream of a luciferase reporter gene.
Tox21 Assay Protocol Summary:
BG1-Luc-4E2 cells were cultured in phenol red free assay medium containing 10% charcoal stripped FBS for 5 days before the assay was performed. The cells were dispensed at 4,000 cells/4 uL of assay medium per well into white wall/solid-bottom 1536-well plates using a Multidrop Combi (ThermoFisher Scientific, Waltham, MA) dispenser. The assay plates were incubated at a 37C and 5% CO2 for 24 h, and then 23 nL of compounds dissolved in DMSO, positive controls or DMSO only was transferred to the assay plate using a Pintool station (Kalypsys, San Diego, CA), followed by addition of 1 uL of 17beta-estradiol in assay medium using a Flying Reagent Dispenser (Aurora Discovery, San Diego, CA). After the plates were incubated at 37 C and 5% CO2 for 21.5 h, 1 uL of CellTiter-Fluor reagent (Promega, Madison, WI) of measuring cytotoxicity was added using Flying Reagent Dispenser (FRD) to each well. The assay plates were incubated at 37 C and 5% CO2 for additional 30 min and the fluorescence intensity was quantified by a ViewLux plate reader (PerkinElmer, Shelton, CT). For measuring luciferase reporter gene activity, 4 uL of ONE-Glo reagent (Promega) was added to each plate using an FRD and luminescence was quantified by a ViewLux plate reader after 30 min incubation at room temperature.
For `C[C@H](CCC(=O)O)[C@H]1CC[C@H]2[C@@H]3CC[C@@H]4C[C@H](O)CC[C@]4(C)[C@H]3CC[C@]12C`, the Potency was “inactive”.
For `CCC(N)(CO)CO`, the Potency was “inactive”.
For `Cc1cc(C2CCCCC2)n(O)c(=O)c1`, the Potency was 9.02 µM (active).
With `Cc1ccc2oc(CN(Cc3ccccc3)C(=O)Nc3c(F)cc(F)cc3F)c(-c3ccc(Cl)cc3)c2c1` the Potency was “inactive”.
In the case of `CSc1ccc2c(c1)C(N1CCN(C)CC1)Cc1ccccc1S2` (stereo not given), the Potency is reported as “inactive”.
For `CC1(C)CCC(C)(C)c2cc(C(=O)Nc3ccc(C(=O)O)cc3)ccc21`, the Potency was 0.0043 µM (active).
With `CCCC(C)c1ccccc1O` (stereo not given) the Potency was “inactive”.
With `CC(=O)OCC(C)OC(C)=O` (stereo not given) the Potency was “inactive”.
With `O=CC=C(c1ccccc1)c1ccccc1` the Potency was 69.1 µM (active).
For `CC(C)=CCOc1ccc(/C=C/C(=O)c2ccc(OCC=C(C)C)cc2OCC(=O)O)cc1`, the Potency was “inactive”.
With `Cn1cc(C(=O)[C@@H]2CCc3nc[nH]c3C2)c2ccccc21` the Potency was “inactive”.
With `COc1ccc(-c2ccc3cc(C(=O)O)ccc3c2)cc1C12CC3CC(CC(C3)C1)C2` the Potency was 0.376 µM (active).
With `O=C(O)c1cc(O)c2c(c1)C(=O)c1cccc(O)c1C2=O` the Potency was “inactive”.
In the case of `CSc1ccc(/C=C2/C(C)=C(CC(=O)O)c3cc(F)ccc32)cc1`, the Potency is reported as “inactive”.
In the case of `CC(C)C(C)(C)C(C)(C)C(C)(C)S`, the Potency is reported as “inactive”.
In the case of `O=C1c2c(O)ccc(Nc3ccc(CCO)cc3)c2C(=O)c2c([N+](=O)[O-])ccc(O)c21`, the Potency is reported as “inactive”.
In the case of `CCN(CCC#N)c1ccc(N=Nc2c(Cl)cc([N+](=O)[O-])cc2Cl)cc1`, the Potency is reported as “inactive”.
In the case of `Cc1onc(-c2ccccc2Cl)c1C(=O)N[C@@H]1C(=O)N2[C@@H]1SC(C)(C)[C@@H]2C(=O)O`, the Potency is reported as “inactive”.
In the case of `CC(C)(C)C(=O)OCOC(=O)C1N2C(=O)CC2S(=O)(=O)C1(C)C` (stereo not given), the Potency is reported as “inactive”.
In the case of `O=C(c1ccc(F)cc1)C1CCN(CCn2c(=O)[nH]c3ccccc3c2=O)CC1`, the Potency is reported as “inactive”.
For `Cc1nc(-c2ccc3c(c2)CCN(CCC2CCC(NC(=O)/C=C/c4ccc(F)cc4)CC2)CC3)no1` (stereo not given), the Potency was “inactive”.
For `CCCN(CCC)C(=O)C(CCC(=O)OCCCN1CCN(CCOC(=O)Cc2c(C)n(C(=O)c3ccc(Cl)cc3)c3ccc(OC)cc23)CC1)NC(=O)c1ccccc1` (stereo not given), the Potency was “inactive”.
In the case of `CCC1=C[C@@H]2CN(C1)Cc1c([nH]c3ccccc13)[C@@](C(=O)OC)(c1cc3c(cc1OC)N(C)[C@H]1[C@@](O)(C(=O)OC)[C@H](OC(C)=O)[C@]4(CC)C=CCN5CC[C@]31[C@@H]54)C2`, the Potency is reported as “inactive”.
With `CSc1ccc(C(=O)c2[nH]c(=O)[nH]c2C)cc1` the Potency was “inactive”.
In the case of `O=C(Oc1cccc2cccnc12)c1ccccc1`, the Potency is reported as “inactive”.
For `CNC(=O)c1ccccc1`, the Potency was “inactive”.
With `ON=C1CCCC1` the Potency was “inactive”.
In the case of `NC(=O)N1C(=O)C(C(=O)c2cc(Cl)cs2)c2cc(F)c(Cl)cc21` (stereo not given), the Potency is reported as “inactive”.
With `CN(C)c1ccc(C2(c3ccc(N(C)C)cc3)OC(=O)c3cc(N(C)C)ccc32)cc1` the Potency was “inactive”.
In the case of `CCOc1nc2cccc(C(=O)OC(C)OC(=O)OC3CCCCC3)c2n1Cc1ccc(-c2ccccc2-c2nn[nH]n2)cc1` (stereo not given), the Potency is reported as “inactive”.
With `Oc1ccc(Cl)cc1Sc1cc(Cl)ccc1O` the Potency was “inactive”.
With `Cc1c(C)c2c(c(C)c1O)CCC(C)(COc1ccc(CC3SC(=O)NC3=O)cc1)O2` (stereo not given) the Potency was 23.7 µM (active).
In the case of `c1cc(C(c2ccc(OCC3CO3)cc2)c2ccc(OCC3CO3)cc2)ccc1OCC1CO1` (stereo not given), the Potency is reported as “inactive”.
In the case of `Fc1ccc(C(c2ccc(F)cc2)N2CCN(C/C=C/c3ccccc3)CC2)cc1`, the Potency is reported as “inactive”.
In the case of `O=C(c1ccc(O)cc1O)c1ccc(O)cc1O`, the Potency is reported as “inactive”.
In the case of `CC(=O)S[C@@H]1CC2=CC(=O)CC[C@]2(C)[C@H]2CC[C@@]3(C)[C@@H](CC[C@@]34CCC(=O)O4)[C@H]12`, the Potency is reported as “inactive and 48.6 µM (active)”.
In the case of `O=C(O)c1ccc(Cl)c(Cl)c1`, the Potency is reported as “inactive”.
In the case of `NNc1nc(-c2ccccc2)cs1`, the Potency is reported as “inactive”.
With `Fc1ccc([C@@H]2CCNC[C@H]2COc2ccc3c(c2)OCO3)cc1` the Potency was “inactive”.
In the case of `Cc1cccc(CN2CCN(C(c3ccccc3)c3ccc(Cl)cc3)CC2)c1` (stereo not given), the Potency is reported as “inactive”.
